Screening data as filed in PubChem.
TRPML1 ag: human mucolipin-1 channel agonism. activation, % (no concentration beside the values). TRPML1-expressing cells, Ca2+ dye fluorescence, FDSS. Q9GZU1. actives 0.12% (n = 410,000); in the data active = activation above about 50%; inconclusive = mostly about 30% to 49%; also: 0% is about no effect
Target sequence (Q9GZU1 whole entry, looked up): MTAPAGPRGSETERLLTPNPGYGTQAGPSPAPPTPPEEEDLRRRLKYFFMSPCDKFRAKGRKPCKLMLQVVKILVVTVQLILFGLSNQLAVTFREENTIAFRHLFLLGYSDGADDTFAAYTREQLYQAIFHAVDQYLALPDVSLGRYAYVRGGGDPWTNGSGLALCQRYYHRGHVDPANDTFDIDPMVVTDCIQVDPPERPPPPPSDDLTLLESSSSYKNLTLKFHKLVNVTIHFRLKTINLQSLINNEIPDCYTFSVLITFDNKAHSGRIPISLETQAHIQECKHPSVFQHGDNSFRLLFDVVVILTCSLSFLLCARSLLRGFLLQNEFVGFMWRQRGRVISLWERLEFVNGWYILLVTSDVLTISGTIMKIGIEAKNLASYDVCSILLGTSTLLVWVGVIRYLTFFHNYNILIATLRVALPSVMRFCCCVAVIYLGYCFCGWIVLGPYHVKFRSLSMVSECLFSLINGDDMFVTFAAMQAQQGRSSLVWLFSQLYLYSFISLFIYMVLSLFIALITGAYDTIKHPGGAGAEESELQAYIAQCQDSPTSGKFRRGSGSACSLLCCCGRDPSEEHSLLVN
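Calcium fluorescence on an FDSS kinetic reader gave the read-out. Tet-induced TRPML1-DL cells were plated overnight, dye-loaded (Ca8 with quencher, 45-90 min, room temperature, dark), then read 110 s after compound addition, and again 110 s after 4uM final 54-4 (EC80).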
TRPML1 inh: human mucolipin-1 channel inhibition. TRPML1-inducible cells, Ca2+ dye fluorescence, FDSS; hits give low values; inhibition of EC80 agonist-evoked calcium signal. activity change, negative = inhibition, % (no concentration beside the values). actives 0.02% (n = 390,000); in the data active = activity change below about -50%; inconclusive = between about -30% and that limit;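 also: stimulus is agonist 54-4 at its EC80 concentration; % is scaled to controls: 0 for no effect and ±100 for the full control effect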
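Calcium fluorescence in TRPML1-DL cells induced overnight with Tet: a 110 s read after compound pin addition, then a 110 s antagonist read after challenge with 54-4 at 4 uM final (EC80).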
Vif-A3G inh: inhibitors of Vif-APOBEC3G interaction | Q9HC16 | HeLa A3G-eYFP + Vif (tagged APOBEC3G with the HIV-1 protein that degrades it), YFP fluorescence, overnight | Potency, µM (top dose mostly 46.1 µM), inactives show at the highest dose activity, negative = active, usual class: inhibitors | actives 0.076% (n = 410,000); also: potency is read from the fitted curve at half-maximal effect; % is scaled to controls: 0 for no effect and ±100 for the full control effect; nearly all actives have a fitted effect of over 60% in size
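Read-out is eYFP fluorescence (Ex 488/Em 500-530) from Vif-expressing HeLa A3G-eYFP cells; more signal means A3G escaped Vif-mediated degradation. Cells plated overnight, compound pinned in, incubated overnight at 37 deg C.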
Vif-APOBEC3F blk: inhibitors of Vif-A3F interaction | HeLa A3F-eYFP + Vif (tagged APOBEC3F with the HIV-1 protein that degrades it), YFP fluorescence increase | Potency, µM (doses to about 46.1 µM), for the others: top-dose activity, negative = active | actives 0.2% (n = 390,000); also: potency is read from the fitted curve at half-maximal effect; % of control where 0% means no effect; nearly all actives have a fitted effect of over 65% in size
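Fluorescence increase (Ex 488/Em 500-530) after overnight compound treatment at 37 deg C flags inhibition of Vif-driven A3F-eYFP loss in stable HeLa A3F-eYFP/Vif cells seeded overnight beforehand.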
PINK1 expr mod: changes PINK1 expression; Potency, µM (highest dose often 76.6 µM), for the others: top-dose activation (PINK1 increase), usual class: activators; PINK1 immunofluorescence, high-content cytometry, 24 h; actives 0.2% (n = 410,000); active = well fitted activation curve with a large enough effect; inconclusive = small, poorly fitted or top-dose-only effect; cell line not stated here; also: potency is read from the fitted curve at half-maximal effect; % of control where 0% means no effect; nearly all actives have a fitted effect of over 65% in size
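Fluorescence from anti-PINK1 antibody, together with nuclear and cell stains, was scanned on a laser-scanning cytometer. Before staining, stable-line cells were incubated 24 hours with compounds at 5 concentrations; primary antibody 12 h at 10 degrees C.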
* hit, by the source's call; [ ] = remark or other dose. Shown are actives, neighbours in structure and some others; about 0.52% of the full set was active somewhere. Unless noted, calls follow the shape of the dose curve; as a rule, active = well fitted curve in the direction sought with a large enough effect; inconclusive = small, poorly fitted or top-dose-only effect, or another doubt; inactive = no such curve, though single readings can be large; an effect the other way counts as inactive or inconclusive.

How did COc1ccc(N=Cc2oc3ccc4ccccc4c3c2O)cc1 do in these assays?
TRPML1 ag: 18; TRPML1 inh: -6; Vif-A3G inh: 8.9µM*; Vif-APOBEC3F blk: 7.9µM*; PINK1 expr mod: 0%

What do the screens show for `Cc1nc(C(F)(F)F)c(C(=O)O)cc1-c1nc(-c2ccccc2)cs1`?
TRPML1 ag: 0; TRPML1 inh: 39; Vif-A3G inh: 1%; Vif-APOBEC3F blk: -3%; PINK1 expr mod: 0%

How did CCOC(=O)Cc1ccc(NC(=O)N(Cc2ccc(OC)cc2)C2CCN(C(C)=O)CC2)cc1 do in these assays?
TRPML1 ag: 0; TRPML1 inh: 9; Vif-A3G inh: 1%; Vif-APOBEC3F blk: 1%; PINK1 expr mod: -1%

How did O=C(CN1CCCCC1)c1c[nH]c2ccccc12 do in these assays?
TRPML1 ag: 1; TRPML1 inh: 2; Vif-A3G inh: -10%; Vif-APOBEC3F blk: 2%; PINK1 expr mod: 1%

What do the screens show for `CC(=O)c1ccc2c3c(cccc13)C(=O)N(c1c(C)nn(C)c1C)C2=O`?
TRPML1 ag: 0; TRPML1 inh: -9; Vif-A3G inh: 0%; Vif-APOBEC3F blk: -11%; PINK1 expr mod: 2%

What do the screens show for `CN1C(=O)/C(=C/c2ccccc2OCc2ccc(F)cc2)N(C)C1=S`?
TRPML1 ag: 0; TRPML1 inh: 28; Vif-A3G inh: -3%; Vif-APOBEC3F blk: 3.5µM*; PINK1 expr mod: inconclusive

What do the screens show for `Cc1cc(C)cc(C(=O)NCCCN2CCOCC2)c1`?
TRPML1 ag: 0; TRPML1 inh: -11; Vif-A3G inh: 0%; Vif-APOBEC3F blk: 7%; PINK1 expr mod: 0%

Results for CCN1CCc2c(sc(NC(=O)CSc3ccccc3)c2-c2nc3ccccc3s2)C1 ?
TRPML1 ag: 70*; TRPML1 inh: -14; Vif-A3G inh: inconclusive; Vif-APOBEC3F blk: inconclusive; PINK1 expr mod: 11%

Results for CCc1ccc([C@@H]2C[C@H]3[C@@H](CN2S(=O)(=O)c2ccc(C)cc2)C(=O)C[C@@H](c2ccc(C)cc2)N3S(=O)(=O)c2ccc(C)cc2)cc1 ?
TRPML1 ag: 0; TRPML1 inh: -14; Vif-A3G inh: -6%; Vif-APOBEC3F blk: -16%; PINK1 expr mod: 1%

Results for CCOC(=O)/C(=N/Nc1ccccc1)c1csc(Nc2ccccc2)n1 ?
TRPML1 ag: 1; TRPML1 inh: -12; Vif-A3G inh: 0%; Vif-APOBEC3F blk: -21%; PINK1 expr mod: 11µM*

How did Cc1cc(C)cc(NC(=O)/C=C/c2ccc([N+](=O)[O-])s2)c1 do in these assays?
TRPML1 ag: 0; TRPML1 inh: 0; Vif-A3G inh: inconclusive; Vif-APOBEC3F blk: 11µM*; PINK1 expr mod: inconclusive

Results for O=C1c2ccccc2[C@@H]2CC(O)C(O)CCN12 (some centres undefined) ?
TRPML1 ag: 1; TRPML1 inh: 7; Vif-A3G inh: -2%; Vif-APOBEC3F blk: -4%; PINK1 expr mod: 0%

What do the screens show for `Cc1nc2ccc(NC(=O)c3cc(S(=O)(=O)N(C)c4ccccc4)ccc3Cl)cc2s1`?
TRPML1 ag: 0; TRPML1 inh: 7; Vif-A3G inh: -10%; Vif-APOBEC3F blk: 22µM*; PINK1 expr mod: 25%

How did O=C1/C(=C/c2c[nH]c3ccccc23)CCC/C1=C\c1c[nH]c2ccccc12 do in these assays?
TRPML1 ag: 4; TRPML1 inh: -11; Vif-A3G inh: inconclusive; Vif-APOBEC3F blk: 22µM*; PINK1 expr mod: 6%

What do the screens show for `O=C(NCc1ccc(F)cc1)c1cc(-c2ccc(Cl)cc2)n[nH]1`?
TRPML1 ag: 2; TRPML1 inh: -5; Vif-A3G inh: -1%; Vif-APOBEC3F blk: -4%; PINK1 expr mod: -1%

Results for CCCC1C2CN(C(C)C)CC=C2C(C#N)=C(N)C1(C#N)C#N (centres undefined) ?
TRPML1 ag: 22; TRPML1 inh: 6; Vif-A3G inh: 1%; Vif-APOBEC3F blk: -7%; PINK1 expr mod: 10µM*

How did Cc1ccc(NC(=O)Cn2c(-c3ccc4c(c3)OCO4)cn(-c3ccccc3)c2=O)cc1 do in these assays?
TRPML1 ag: 1; TRPML1 inh: -9; Vif-A3G inh: -3%; Vif-APOBEC3F blk: -5%; PINK1 expr mod: -1%

How did Cc1cc(OCc2nc(-c3ccncc3)no2)cc(C)c1Cl do in these assays?
TRPML1 ag: -1; TRPML1 inh: -5; Vif-A3G inh: -4%; Vif-APOBEC3F blk: -5%; PINK1 expr mod: 2%

How did CC(OC(=O)c1cc2sccc2n1C)C(=O)NCC1CCCO1 (centres undefined) do in these assays?
TRPML1 ag: 0; TRPML1 inh: -13; Vif-A3G inh: 2%; Vif-APOBEC3F blk: -12%; PINK1 expr mod: 10µM*

How did O=C(CCCCCn1c(=O)c2sccc2n(CC(=O)Nc2cccc(Cl)c2)c1=O)NCc1ccc2c(c1)OCO2 do in these assays?
TRPML1 ag: 0; TRPML1 inh: 2; Vif-A3G inh: -1%; Vif-APOBEC3F blk: -2%; PINK1 expr mod: 0%

Results for CC(=O)OCCn1c2nc(=O)[nH]c(=O)c-2nc2cc(C)c(C)cc21 ?
TRPML1 ag: 117*; TRPML1 inh: -22; Vif-A3G inh: 13%; Vif-APOBEC3F blk: -19%; PINK1 expr mod: 1%

How did CC1CCCCN1S(=O)(=O)c1cc2c3c(c1)CC(=O)N3CCC2 (centres undefined) do in these assays?
TRPML1 ag: -1; TRPML1 inh: -22; Vif-A3G inh: -3%; Vif-APOBEC3F blk: 0%; PINK1 expr mod: 2%

What do the screens show for `Cc1c(Cl)cccc1NC(=O)Nc1nnc(N(C)Cc2ccccc2)s1`?
TRPML1 ag: 58*; TRPML1 inh: -15; Vif-A3G inh: inconclusive; Vif-APOBEC3F blk: inconclusive; PINK1 expr mod: -1%

What do the screens show for `CCN(CC(=O)Nc1ccc2c(c1)OCCO2)C(=O)c1ccc(C)c(S(=O)(=O)N2CCOCC2)c1`?
TRPML1 ag: 0; TRPML1 inh: 2; Vif-A3G inh: -1%; Vif-APOBEC3F blk: -11%; PINK1 expr mod: 1%

What do the screens show for `O=C1c2c(O)cc(O)cc2O[C@H](c2ccc(O)c(O)c2)[C@H]1O`?
TRPML1 ag: 1; TRPML1 inh: 10; Vif-A3G inh: 1%; Vif-APOBEC3F blk: 4%; PINK1 expr mod: 0%

How did CCOC(=O)c1c(C)c(C(=O)NCc2cccs2)c(C)n1C do in these assays?
TRPML1 ag: 0; TRPML1 inh: -57*; Vif-A3G inh: -4%; Vif-APOBEC3F blk: -1%; PINK1 expr mod: 2%[38.3 µM]

How did COc1ccc(N2CCN(C(c3ccccc3)c3nnnn3C(C)(C)C)CC2)cc1 (centres undefined) do in these assays?
TRPML1 ag: 2; PINK1 expr mod: 1%

Results for O=C(Cn1c(O)c(N=NC(=O)c2ccncc2)c2ccccc21)Nc1ccccc1 ?
TRPML1 ag: 0; TRPML1 inh: 4; Vif-A3G inh: -3%; Vif-APOBEC3F blk: -9%; PINK1 expr mod: 6%

How did N=C1/C(=C/c2coc3ccccc3c2=O)C(=O)N=C2SC(c3ccco3)=NN12 do in these assays?
TRPML1 ag: 81*; TRPML1 inh: -16; Vif-A3G inh: -2%; Vif-APOBEC3F blk: inconclusive; PINK1 expr mod: 9%
